# In the library only some 11% were active in any assay of this set; here they are far more common.
# VACV mCherry inh: inhibitors of vaccinia virus infection (mCherry reporter signal); AID 720579; hit rate 0.63% among 310,000; Vaccinia virus mCherry reporter infection, fluorescence; Potency, µM (doses to about 36.5 µM), without a hit: at the top dose activity change, negative = inhibition, hits mostly inhibitors; calls by dose curve; tested in A549 cells; further: on the % scale 0 is the no-effect control and ±100 the full control effect; nearly all actives have a fitted effect of over 35% in size
# NS1 function inh: inhibitors of influenza NS1 protein function | AID 2326 | hit rate 0.4% among 270,000 | Potency, µM (series often up to 46.1 µM), for the others: at the top dose activity, positive = more growth; calls by dose curve; further: actives are rising curves; nearly all actives have a fitted effect of over 50% in size
#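 S. cerevisiae expressing influenza A NS1, grown in glucose, washed, then diluted 1:100 into pH 6.0 -URA galactose medium with 23 nl compound. Growth recovery read as OD600; NS1-free strain serves as control.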
# Pf growth 48h: inhibits P. falciparum growth in the first generation, 48 h | P. falciparum luciferase growth in erythrocytes, 48 h | Potency, µM (series often up to 28.7 µM), without a hit: at the highest dose activity change, negative = inhibition, actives largely listed as inhibitors | hit rate 5.9% among 310,000 | AID 504832; further: on the % scale 0 is the no-effect control and ±100 the full control effect
#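 First compound was added to culture medium, then infected red cells at 0.1% parasitemia and 2% hematocrit (final). After incubation at 37 C under 5% CO2, luciferase detection reagent was dispensed and light output recorded.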
# Vaccinia Venus: inhibitors of vaccinia virus (Venus reporter); Vaccinia virus Venus reporter expression, fluorescence; Potency, µM (series often up to 36.5 µM), inactives show at the highest dose activity change, negative = inhibition, actives largely listed as inhibitors; hit rate 0.46% among 330,000; calls by dose curve; tested in A549 cells; further: on the % scale 0 is the no-effect control and ±100 the full control effect; nearly all actives have a fitted effect of over 30% in size
# HCV inhibitor: HCV inhibition; hit rate 3.4% among 340,000; Huh7.5.1 HCVcc-Cre infection, luciferase reporter, 44 h; Potency, µM (top dose mostly 41.8 µM), without a hit: at the highest dose activity change, negative = inhibition, most hits filed as inhibitors; further: on the % scale 0 is the no-effect control and ±100 the full control effect
#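 Seed cells (1,000/well) for 4 h; treat with compound and infect with HCVcc-Cre, moi about 0.5. Incubate 44 h, then detect luciferase activity.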
# Pf growth 96h: P. falciparum growth inhibition at 96 hour, primary screen for plastid delayed-death inhibitors; P. falciparum luciferase reporter growth, 96 h; Potency, µM (highest dose often 28.7 µM), without a hit: at the top dose activity change, negative = inhibition, usual class: inhibitors; hit rate 6.9% among 320,000; AID 504834; further: on the % scale 0 is the no-effect control and ±100 the full control effect
#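 P. falciparum expressing integrated firefly luciferase, in erythrocytes at 2% hematocrit, 0.05% parasitemia, incubated with compounds 96 h at 37 C, 5% CO2. Growth inhibition read as loss of luminescence; two-generation exposure targets delayed-death apicoplast inhibitors.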
# * hit, by the source's call; i = inactive; ? = inconclusive; . = no result shown; ! = not confirmed by another sample; [ ] = dose if it differs, or a comment. Unless noted, the call rests on the fitted dose curve; in most records, active means well fitted inhibition curve with a large enough effect; inconclusive means small, poorly fitted or top-dose-only effect, or another doubt; inactive means no such curve, though single readings can be large or run the other way. Potency means the concentration at half of the fitted maximal effect.
SMILES,VACV mCherry inh,NS1 function inh,Pf growth 48h,Vaccinia Venus,HCV inhibitor,Pf growth 96h
COc1ccc(-c2cccc(C(=O)NCC(=O)O)c2)cc1,.,-120%,.,.,15%,6%
COc1ccc(NC(=O)C2=C(C)Nc3ncnn3C2c2ccc(C)o2)cc1 (configuration not stated),-4%,.,.,3%,.,.
Cc1onc(-c2ccc(Cl)cc2Cl)c1-c1csc(N/N=C/c2ccccc2Cl)n1,-26%,-3%,6.6µM*,-30%,-17%,?
CN(C)CCSc1nc(N)c2c3c(sc2n1)CN(C)CC3,.,3%,4.1µM*,-4%,0%,?
COc1cccc(-c2nc(CS(=O)CC(=O)NCCc3ccccc3)c(C)o2)c1 (configuration not stated),.,1%,5%,.,-2%,-11%
Cc1ccc(F)cc1NC(=O)N1CCN(c2ccnc3cc(Cl)ccc23)CC1,.,-7%,?,.,3.5µM*,6.6µM*
COc1ccccc1CNC(=O)CCS(=O)(=O)Cc1ccc(C)cc1,-22%,1%,8%,-10%,12%,27%
CS(=O)(=O)N(Cc1ccccc1)c1ccccc1C(=O)Nc1ccccc1C(=O)NCc1ccco1,.,-7%,.,.,-15%,?
CCOC(=O)c1sc2nc(-c3ccco3)c3c(c2c1N)CC(C)(C)OC3,10µM*,3%,?,13µM*,?,-12%
COC(=O)Cc1ccc(NC(=S)N2CCCC(C)C2)cc1 (configuration not stated),i,-5%,58%,2%,16%,66%
COc1ccc(OC)c(NC(=O)CSc2nnc(Cc3cccn3C)n2-c2ccc(F)cc2)c1,-10%,-16%,13µM*,-1%,?,-13%
O=S(=O)(c1ccc(Cl)cc1)N1CCC(N2CCOCC2)CC1,.,4%,-4%,.,-17%,?
CCCN(CC(=O)Nc1cc(Cl)cc(Cl)c1)CC(=O)Nc1ccc(F)c(F)c1F,?,-9%,?,?,?,9.3µM*
Cc1ccsc1C(=O)OCc1nc2ccsc2c(=O)[nH]1,-20%,.,18%,-2%,10%,4%
CCOC(=O)c1ccc(NC(=O)CSc2nc(SC)ns2)cc1,.,-144%,-19%,?,-12%,?
Cc1cc(C(C)(C)C)oc1C(=O)N(CC(=O)NC1CCCC1)c1c(C)cccc1C,?,-52%,?,?,10µM*,?
Cc1cccc(-c2nc(CS(=O)CC(=O)N3CCN(C)CC3)c(C)o2)c1 (configuration not stated),3%,?,.,-3%,5%,7.4µM*
Clc1cccc(Nc2nc(-c3ccncc3)nc3ccccc23)c1,0%,-2%,-17%,-12%,?,0.93µM*
CC(=O)/C(=N/Nc1ccc(C)cc1)Sc1nnc(CCc2ccccc2)n1-c1ccccc1,-7%,5%,-7%,1%,11%,-6%
CCCCCCn1c(=O)[nH]c2c(c1=O)CCC2,i,-1%,4%,-11%,-5%,16%
Cc1cc(C(=O)COC(=O)c2ccccc2O)c(C)n1CC1CCCO1 (configuration not stated),.,.,-4%,.,11µM*,0%
CCN(CCN(C)C)C(=O)C1CCN(S(=O)(=O)c2c(C)noc2/C=C/c2ccccc2F)CC1,i,-3%,9.3µM*,?,?,-14%
COc1ccc(N2CCN(C(=O)COc3ccc4ccccc4c3)CC2)cc1,.,7%,4%,-7%,-9%,9.3µM*
Cc1cnc(C(=O)OCC(=O)c2c[nH]c3ccccc23)cn1,-19%,.,13µM*,-16%,-2%,?
COc1cc(NC(=O)c2cccnc2)ccc1-c1cc2ccccc2oc1=O,.,.,-5%,.,.,57%
SMILES,VACV mCherry inh,NS1 function inh,Pf growth 48h,Vaccinia Venus,HCV inhibitor,Pf growth 96h
CCN(CC)c1cc(C(F)(F)F)nc(-c2ccccn2)n1,.,-19%,?,.,-17%,?
CCSc1nnc(-c2cccnc2)n1-c1ccc(C)c(Cl)c1,.,-2%,.,.,11%,4.7µM*
Cc1nc(-c2cccc(F)c2)sc1CCNC(=O)c1c(F)cccc1Cl,-1%,.,.,-4%,.,.
CCOC(=O)N1CCN(Cc2nc3c(c(=O)n(C)c(=O)n3C)n2Cc2cccc(C)c2)CC1,.,-16%,.,.,-3%,?
O=C(NCc1ccc2c(c1)OCO2)c1cccc([N+](=O)[O-])c1,.,2%,16%,-13%,-2%,10%
COC(=O)C1(C)NC(=O)c2ccccc2N1 (configuration not stated),0%,3%,-1%,-1%,1%,13µM*
O=c1c2c(ncn2C2CCCC2)n(Cc2ccccc2)c(=O)n1CCOc1ccccc1,-12%,16%,17µM*,-15%,?,?
O=C(CCCOc1ccccc1)Nc1ccc(S(=O)(=O)N2CCOCC2)cc1,.,-5%,12µM*,-27%,-1%,?
O=C(c1cc2cc(F)ccc2[nH]1)N(Cc1cccnc1)CC1CCCN(C2CCCCC2)C1 (configuration not stated),.,-4%,2.6µM*,.,?,?
Cc1oc2c(cc(NS(=O)(=O)c3ccc(F)cc3)c3ccccc32)c1C(=O)O,?,-1%,3%,13%,29%,7.4µM*
CCO[C@@H]1OC(C(=O)N2CCN(Cc3ccccc3)CC2)=C[C@H](c2cn(C(C)=O)c3ccccc23)[C@H]1CCCO,1%,-14%,8.3µM*,-20%,-9%[8.37 µM],8.3µM*
CSc1nc(N)c(N=Nc2ccc([As](=O)(O)O)cc2)c(=O)[nH]1,-6%,3%,2.6µM*,4%,?,?
O=C(Nc1c2c(nn1-c1ccc([N+](=O)[O-])cc1)CS(=O)(=O)C2)C1CC1,.,11%,-7%,.,17%,-14%
COc1ccc(-c2oc3ncnc(NCCN4CCOCC4)c3c2-c2ccc(OC)cc2)cc1,0%,-147%,.,-10%,?,?
Cc1cccc(NC(=O)c2cccc([N+](=O)[O-])c2O)c1C,i,.,.,-15%,?,.
CN1[C@@H]2CC[C@H]1CC(OC(c1ccccc1)c1ccccc1)C2 (some centres not stated),-21%,-3%,17µM*,-10%,.,4.8µM*
CC(O)CN1C(=O)C(CC(=O)Nc2ccc(Cl)cc2)SC1=Nc1ccccc1 (configuration not stated),?,-35%,?,?,-11%,-3%
N/C(=N\OC(=O)C1CC1)c1ccc([N+](=O)[O-])s1,i,-4%,?,-18%,-12%,6.6µM*
Cc1ccc(C23CC4CC(CC(CN)(C4)C2)C3)cc1,?,-3%,10µM*,?,?,?
Clc1ccc2scc(CN3CCCC3)c2c1,.,.,.,.,0%,.
S=C(c1ccccc1)N1CCCc2ccccc21,-21%,-10%,-16%,-8%,16%,-2%

# Source: PubChem (National Center for Advancing Translational Sciences (NCATS))
